From PubChem BioAssay
Hits are enriched below; roughly 6.8% of the tested compounds scored in any of these assays.
Pf_Dd2_growth: inhibitors of Plasmodium falciparum Dd2 growth. 94,000 tested, 2.3% active. P. falciparum Dd2 growth, SYBR Green, 72 h; stronger effect = lower value. activity change, % at 10 µM; in the data active = activity change below about -80%; inconclusive = no clear call, values can overlap the other calls
T_cruzi_growth-1: blocks T. cruzi growth in NIH3T3 culture. T. cruzi beta-gal in NIH3T3, GalScreen luminescence, 90 h. inhibition, % at 8.34 µM. 77,000 tested, 5.9% active. AID 624255;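 active = mean inhibition above about 93%, with at least 55% of replicates each passing it, limit read from the data, passing the limit was not always enough; inconclusive = only one of those two conditions holds; inactive = neither condition holds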
C_diff_HTS: C. difficile growth inhibition | Clostridium difficile clinical isolate growth, OD600, 24 h; stronger effect = lower value | growth activity, negative = inhibition, % at 16 µg/mL (by protocol) | 86,000 tested, 0.25% active | AID 1259249;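 active = mean growth activity at or below -80% and every replicate also at or below -80%; inconclusive = mean at or below -80% but some replicate above -80%; inactive = mean growth activity above -80%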;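 also: 0% = DMSO wells and -100% = levofloxacin 16 µg/mL wells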
T_cruzi_growth-2: Trypanosoma cruzi proliferation inhibition | shares compounds with T_cruzi_growth-1 | T. cruzi beta-gal in NIH3T3, GalScreen luminescence, 90 h | inhibition, % at 8.35 µM | 5,600 tested, 72% active | AID 651739;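 active = mean replicate inhibition above about 95% and at least 55% of replicates individually reaching it, limit read from the data; inconclusive = only one of the two criteria is met; inactive = neither criterion is met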
T_cruzi_growth-3: Trypanosoma cruzi proliferation inhibition; shares compounds with T_cruzi_growth-1; T. cruzi beta-gal in NIH3T3, GalScreen luminescence, 90 h; inhibition, % at 2.09 µM; 5,600 tested, 21% active;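 active = mean inhibition above about 95%, with at least 55% of replicates also reaching it, limit read from the data; inconclusive = meets just one of the two conditions; inactive = meets neither condition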;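 also: plate controls were neutral control median for no effect and positive control median for full effect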
3T3_cytotox: NIH/3T3 (mouse) viability loss; shares compounds with T_cruzi_growth-1; NIH/3T3 viability, CellTiter-Glo ATP luminescence, 90 h; cytotoxicity (signal decrease), % at 8.35 µM; 5,600 tested, 14% active; AID 651742;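 active = mean signal decrease across replicates above about 35% based on untreated-well scatter, with enough replicates individually passing, limit read from the data; inconclusive = no rule stated though some were filed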;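 also: 0% = median of neutral control wells and 100% = median of positive control wells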
NIH3T3_tox_2: kills mouse NIH/3T3 fibroblasts; shares compounds with T_cruzi_growth-1; NIH/3T3 viability, CellTiter-Glo ATP luminescence, 90 h; inhibition, % at 24.9 µM; 5,600 tested, 56% active;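 active = mean loss of cell viability signal at or above a set limit, and enough replicates individually reaching it; inconclusive = meets only the mean limit or only the replicate share; inactive = meets neither condition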;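 also: 0% = median of neutral control wells and 100% = median of positive control wells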
* = called active by the depositor; ? = inconclusive; · = no result shown; ! = a repeat was not active.

SMILES Pf_Dd2_growth T_cruzi_growth-1 C_diff_HTS T_cruzi_growth-2 T_cruzi_growth-3 3T3_cytotox NIH3T3_tox_2
COCC(=O)N(C)C[C@@H]1[C@H](c2ccc(-c3cccnc3)cc2)[C@@H](CO)N1C(C)=O 5 100* 0 -70 -21 -30 -27
O=C(Nc1ccccc1)N1CCCCN2[C@H](CO)[C@@H](c3ccc(-c4ccccc4F)cc3)[C@@H]2C1 11 88 50 · · · ·
Cc1cccc(-c2ccc([C@@H]3[C@H](CO)N4CCCCN(S(=O)(=O)c5ccccc5C)C[C@@H]34)cc2)c1 -77 64 -3 · · · ·
Cc1ccc(S(=O)(=O)N(C)C[C@H]2Oc3cc(-c4cccc(F)c4)ccc3S(=O)(=O)N([C@H](C)CO)C[C@H]2C)cc1 -7 121* 8 102* 94 24 43*
C[C@H]1CN([C@@H](C)CO)C(=O)c2cc(C#Cc3ccccc3F)cnc2O[C@H]1CN(C)S(=O)(=O)c1ccccc1F -39 97*! -2 107* 77 60* 40*
C[C@@H]1CCCCO[C@@H](CN(C)C(=O)CCC(F)(F)F)[C@@H](C)CN([C@H](C)CO)C(=O)c2cc(NC(=O)Nc3ccc4c(c3)OCO4)ccc2O1 -21 -20 6 · · · ·
O=C(C1CCCC1)N1CC[C@@H]2[C@H](CO)Nc3ccc(-c4cccc(F)c4)cc3[C@@H]21 -65 · 65 · · · ·
C[C@@H]1CCCCO[C@H](CN(C)C(=O)Nc2ccc(C(F)(F)F)cc2)[C@H](C)CN([C@H](C)CO)C(=O)c2cc(N(C)C)ccc2O1 · 57 9 · · · ·
C[C@H]1CN([C@@H](C)CO)S(=O)(=O)c2ccc(C#Cc3ccccc3)cc2O[C@H]1CN(C)S(=O)(=O)c1ccccc1F -64 123* 10 106* ? 16 -5
CN1C(=O)c2cc(NC(=O)C3CC3)ccc2OC[C@H]2O[C@@H](CC(=O)O)CC[C@H]21 27 · 0 · · · ·
CC(=O)N(C)C[C@@H]1Oc2cc(C#Cc3cccc(F)c3)ccc2S(=O)(=O)N([C@@H](C)CO)C[C@@H]1C -28 44 7 · · · ·
CCNC(=O)C[C@@H]1CC[C@@H]2[C@@H](COc3ccc(NC(=O)Nc4ccccc4C)cc3C(=O)N2C)O1 -9 -9 -4 · · · ·
C[C@@H]1CN([C@@H](C)CO)C(=O)c2cc(NS(=O)(=O)c3ccc(Cl)cc3)ccc2O[C@@H](C)CCCCO[C@@H]1CN(C)C(=O)Nc1cccc2ccccc12 -75 99* -4 105* ? 16 18
CC(C)NC(=O)N(C)C[C@@H]1Oc2ccc(NC(=O)Nc3ccc(F)cc3)cc2C(=O)N([C@H](C)CO)C[C@H]1C -11 · 1 · · · ·
COc1ccccc1C#Cc1ccc([C@@H]2[C@H](C#N)N(C(=O)C3CCCC3)[C@H]2CO)cc1 -79 · -6 · · · ·
CN1[C@@H]2c3ccc(C4=CCCCC4)c(=O)n3C[C@@H]2[C@@H](CO)[C@@H]1C(=O)NCc1ccccc1 -9 103* -2 96* 30 10 7
C[C@H]1CN([C@@H](C)CO)C(=O)Cc2cc(NC(=O)Nc3cccc4ccccc34)ccc2O[C@H]1CN(C)Cc1ccc2c(c1)OCO2 8 16 3 · · · ·
O=C(O)C[C@@H]1C[C@H]2c3cc(NC(=O)C4CCC4)ccc3O[C@H]2[C@@H](CO)O1 0 · -8 · · · ·
COc1ccc(-c2ccccc2[C@@H]2[C@H](C#N)N(C(=O)C3CCCC3)[C@H]2CO)cc1 13 · 6 · · · ·
C[C@@H]1CCCCO[C@H](CN(C)C(=O)Nc2ccc(C(F)(F)F)cc2)[C@@H](C)CN([C@H](C)CO)C(=O)c2cc(NC(=O)c3ccccc3)ccc2O1 -59 54 5 · · · ·
C[C@H](CO)N1C[C@H](C)[C@H](CN(C)Cc2ccncc2)OCCCC[C@H](C)Oc2ccc(NC(=O)Nc3cccc4ccccc34)cc2C1=O 37 89 26 · · · ·
N#C[C@H]1[C@@H](c2ccc(-c3ccccc3)cc2)[C@@H](CO)N1C(=O)Cc1ccccc1 14 49 5 · · · ·
COc1ccc(CN(C)C[C@H]2Oc3c(NC(=O)C4CC4)cccc3C(=O)N([C@H](C)CO)C[C@@H]2C)cc1 -37 34 11 · · · ·
O=C(Nc1cc(F)ccc1F)N1CCCCN2[C@@H](CO)[C@H](c3ccc(-c4cccnc4)cc3)[C@@H]2C1 -12 ? 0 97* 34 0 14
